The first test deals with RAF1.
Consider `CCCS(=O)(=O)Nc1ccc(F)c(-n2cc(-c3cncc(OC)c3)nn2)c1F` [BI00865461], for which the Kinases covered entry is on record as “RAF1”. On to `CN(C)CCOc1ccc(-c2nc(-c3ccc4c(c3)CC/C4=N\O)c(-c3ccncc3)[nH]2)cc1` [SB-590885], for which the Kinases covered result is “RAF1”. `O=C1Nc2ccc(C(=O)c3ccco3)cc2C1=Cc1cc(Cl)c(O)c(Cl)c1` [GW406108X]: the Kinases covered result was “RAF1”.

The subject of another test is RET.
As for `COc1cc2ncnc(Nc3cccc(Cl)c3F)c2cc1O[C@H]1CC[C@H]([C@@H]2NCCNC2=O)CC1` [BI00133844], the Kinases covered result is listed as “RET”. `COc1cc2c(cc1OC)C(=C(Nc1ccccc1)c1cccc(CN)c1)C(=O)N2` [BIBF0846CL]: the Kinases covered result was “RET”. Regarding `Cl.O=C(Nc1ccc(Oc2ccc3[nH]c(NC(=O)c4ccccc4)nc3c2)cc1)Nc1cc(C(F)(F)F)ccc1F` [GW709042A], the Kinases covered result is given as “RET”.

A further test deals with RIPK1.
Turning to `Cn1cc(-c2ccc3c(c2)CCN3C(=O)Cc2cccc(C(F)(F)F)c2)c2c(N)ncnc21` [GSK2606414], the Kinases covered result is listed as “RIPK1”. Turning to `Cc1cccc(CC(=O)N2CCc3c2ccc(-c2cn(C)c4ncnc(N)c24)c3F)n1` [GSK2656157], the Kinases covered result was “RIPK1”. As for `CN1C(=O)[C@@H](NC(=O)c2cc(Cc3ccccc3)on2)COc2ccccc21` [GSK481], the Kinases covered entry is given as “RIPK1”.

A further test has as its system RIPK2.
Consider `CC(C)(C)S(=O)(=O)c1ccc2nccc(Nc3n[nH]c4ccc(F)cc34)c2c1` [GSK583], for which the Kinases covered entry is “RIPK2”. Same read-out and setting: for `CN(C)CCOc1ccc(-c2nc(-c3ccc4c(c3)CC/C4=N\O)c(-c3ccncc3)[nH]2)cc1` [SB-590885] the value was “RIPK2”.

As to `COc1cc(-c2cncc(-c3cnn(C4CCNCC4)c3)c2)cc(OC)c1OC` [K05908], the Kinases covered entry is given as “RIPK2”.

The next test relates to RIPK3.
With `CC(C)S(=O)(=O)c1ccc2nccc(Nc3ccc4scnc4c3)c2c1` [GSK872], the Kinases covered result is on record as “RIPK3”. For `Cc1cc(-c2cnc(N)c3c(-c4ccc5scnc5c4)csc23)n(C)n1` [GSK843], the Kinases covered entry is “RIPK3”.

Turning to `CNC(=O)c1ccc2c(c1)ncn2-c1ccc(CC(=O)OC(C)(C)C)cc1` [GSK840], the Kinases covered result is recorded as “RIPK3”.

Source of the values: publication PMC7826789 (International Journal of Molecular Sciences, 2021).
